Test systems include SK-MEL-2 melanoma; EKVX NSCLC; SN12C renal; UO-31 renal; TK-10 renal; ACHN renal; CAKI-1 renal; A498 renal; CCRF-CEM leukemia; MOLT-4 leukemia.
Holding throughout (test): NCI-60 one-dose screen, 48 h (100 = growth as untreated, 0 = no growth, -100 = all killed)
What all share (settings): 10 µM unless noted

The panel holds about 83,000 compounds, 20% with a hit somewhere; the sample as a whole holds those more often.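 Cell lines were cultured in 96-well plates, exposed to a single compound concentration, and assessed for percent growth 48 hours later.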 A number with no mark means an inactive call. The source made the active and inactive calls. The calls were made as follows: active = growth percent below 10; inactive = the rest.

As to `O=C(CSc1nc2ccc([N+](=O)[O-])cc2[nH]1)Nc1ccc(F)cc1`, the growth was 63.6% with SK-MEL-2 melanoma; 56.5% with EKVX NSCLC; 55.6% with SN12C renal; 38.2% in the experiment with UO-31 renal; 77.1% in the experiment on TK-10 renal; 68.5% with ACHN renal. Besides, the growth in the experiment on CAKI-1 renal is 45.5%; in the experiment with A498 renal, 29.5%; in the experiment with CCRF-CEM leukemia, 53.3%; in the experiment with MOLT-4 leukemia, 54.2%.
For `CC1=C(CCC(C)N(C)Cc2ccc(OCCCN3CCCC3)cc2)C(C)(C)CCC1` (stereo not given), the growth with SK-MEL-2 melanoma is -55.2% (active); in the experiment with EKVX NSCLC, 47.4%; with SN12C renal it was 56.9%; in the experiment with UO-31 renal, 20.3%; in the experiment on TK-10 renal, 49.9%; with ACHN renal, 36.8%. Further, the growth in the experiment with CAKI-1 renal is 49.9%; in the experiment with A498 renal, 57.2%; in the experiment on CCRF-CEM leukemia it was 11.1%; with MOLT-4 leukemia, -24.2% (active).
In the case of `O=C(Nc1cc(Cl)ccc1O)c1ccc(Nc2ccnc(C(F)(F)F)c2)cc1`, the growth is 41.4% with SK-MEL-2 melanoma; 71.2% in the experiment with EKVX NSCLC; 35.6% with SN12C renal; 12.6% in the experiment on UO-31 renal; 79% in the experiment with TK-10 renal; 23.7% with ACHN renal. For the same compound, the growth with CAKI-1 renal is 58.7%; in the experiment with A498 renal, 35.8%; in the experiment with CCRF-CEM leukemia it was 2.44% (active); in the experiment with MOLT-4 leukemia, 19.2%.
Turning to `C[C@]12CC[C@@H]3c4ccc(O)c([N+](=O)[O-])c4CC[C@H]3[C@@H]1CCC2=O`, the growth was 107% in the experiment on SK-MEL-2 melanoma; 58.5% with EKVX NSCLC; 101% with SN12C renal; 81.5% in the experiment on UO-31 renal; 89% in the experiment on TK-10 renal; 94.1% in the experiment with ACHN renal. For the same compound, the growth is 72.7% in the experiment on CAKI-1 renal, 141% in the experiment on A498 renal, 110% with CCRF-CEM leukemia and 80.4% in the experiment with MOLT-4 leukemia.
Turning to `O=C1/C(=C/c2ccc(F)cc2)COc2ccc(O)cc21`, the growth in the experiment on SK-MEL-2 melanoma was 114%; in the experiment on EKVX NSCLC, 101%; in the experiment on SN12C renal it was 78.4%; in the experiment on UO-31 renal, 64.5%; in the experiment with TK-10 renal, 100%; with ACHN renal, 87.7%. In addition, the growth in the experiment with CAKI-1 renal is 75.8%; in the experiment on A498 renal it was 111%; in the experiment on CCRF-CEM leukemia, 5.18% (active); in the experiment with MOLT-4 leukemia, 51.7%.
Regarding `Cc1cc(=O)[nH]c2c(C#N)cnn12`, the growth is 102% in the experiment with SK-MEL-2 melanoma; 97% in the experiment with EKVX NSCLC; 97.4% in the experiment on SN12C renal; 83.8% in the experiment on UO-31 renal; 101% in the experiment with TK-10 renal; 98.8% in the experiment with ACHN renal. For the same compound, the growth in the experiment on CAKI-1 renal is 93.6%; with A498 renal, 93.1%; in the experiment with CCRF-CEM leukemia, 101%; in the experiment on MOLT-4 leukemia it was 105%.
Turning to `N#C/C(=C\c1ccc2ccccc2c1)c1cc2ccccc2[nH]1`, the growth with SK-MEL-2 melanoma is 43.5%; with EKVX NSCLC, 55.3%; in the experiment with SN12C renal it was 49.8%; in the experiment on UO-31 renal it was 49%; in the experiment with TK-10 renal, 75.6%; with ACHN renal it was 50.4%. The growth was 38.1% in the experiment on CAKI-1 renal, 33.7% with A498 renal, 18.5% in the experiment on CCRF-CEM leukemia and 29% in the experiment with MOLT-4 leukemia.
On to `OCc1cccc(-c2ccc3ncc(-c4nc(NC5CC5)ncc4F)n3c2)c1`, for which the growth in the experiment with SK-MEL-2 melanoma is -55.4% (active); with EKVX NSCLC it was 2.69% (active); in the experiment with SN12C renal, -15.4% (active); with UO-31 renal, -14.1% (active); in the experiment on TK-10 renal, 13.5%; with ACHN renal, -13.2% (active). Besides, the growth was 1.44% (active) in the experiment on CAKI-1 renal, -47.8% (active) in the experiment with A498 renal, -2% (active) in the experiment with CCRF-CEM leukemia and -27.8% (active) in the experiment with MOLT-4 leukemia.
Take `CC[C@]12C=CCN3CC[C@@]4(c5cc(NC(=O)CCC(=O)OCc6cn(Cc7ccc(F)cc7)nn6)c(OC)cc5N(C)[C@H]4[C@@](O)(C(=O)OC)[C@@H]1OC(C)=O)[C@@H]32`: the growth was 109% in the experiment with SK-MEL-2 melanoma; 101% in the experiment on EKVX NSCLC; 96.4% with SN12C renal; 85.8% in the experiment on UO-31 renal; 94% in the experiment with TK-10 renal; 101% with ACHN renal. Further, the growth in the experiment on CAKI-1 renal is 89.7%; in the experiment with A498 renal, 109%; in the experiment with CCRF-CEM leukemia, 102%; in the experiment on MOLT-4 leukemia it was 104%.
With `COC(=O)c1n[nH]c2ccc3nc(-c4cn[nH]c4C(F)(F)F)c4c(c3c12)CCCC4`, the growth in the experiment with SK-MEL-2 melanoma is 11.9%; with EKVX NSCLC, 64%; with SN12C renal, 47.7%; in the experiment with UO-31 renal it was 29%; in the experiment with TK-10 renal it was 19.4%; in the experiment with ACHN renal, 39%. In addition, the growth in the experiment on CAKI-1 renal is 15.3%; in the experiment with A498 renal, 5.79% (active); in the experiment with CCRF-CEM leukemia it was 42.8%; in the experiment on MOLT-4 leukemia it was 50.4%.
On to `Cc1cc(Cl)ccc1Nc1nc(C(F)(F)F)ccc1C(=O)N/N=C/c1ccc([N+](=O)[O-])cc1`, for which the growth with SK-MEL-2 melanoma was -33.5% (active); in the experiment on EKVX NSCLC, -8.42% (active); with SN12C renal, 4.6% (active); in the experiment with UO-31 renal, -27.1% (active); with TK-10 renal, -8.71% (active); with ACHN renal it was -22.9% (active). Also, the growth with CAKI-1 renal is 2.14% (active); with A498 renal it was 88.9%; in the experiment on CCRF-CEM leukemia, -12.9% (active); in the experiment on MOLT-4 leukemia it was -5.84% (active).
As to `CCOc1ccc(NC(=O)CSc2oc(-c3ccccc3)nc2S(=O)(=O)c2ccc(F)cc2)cc1`, the growth is 81.4% in the experiment with SK-MEL-2 melanoma; 82.7% with EKVX NSCLC; 89.4% in the experiment with SN12C renal; 94.5% in the experiment on UO-31 renal; 83% in the experiment on TK-10 renal; 73.7% in the experiment with ACHN renal. The growth in the experiment on CAKI-1 renal was 82.8%; in the experiment on A498 renal, 63.7%; in the experiment with CCRF-CEM leukemia, 79.8%; in the experiment with MOLT-4 leukemia it was 63.9%.
With `c1cc2[nH]ncc2cc1-c1nc2ccc3[nH]ncc3c2c2c1CCCC2`, the growth with SK-MEL-2 melanoma is -48.7% (active); in the experiment with EKVX NSCLC, 17.8%; in the experiment with SN12C renal, 20.6%; in the experiment on UO-31 renal, -0.203% (active); in the experiment on TK-10 renal, 8.08% (active); in the experiment on ACHN renal, 9.47% (active). Also, the growth was 9.5% (active) with CAKI-1 renal, -1.43% (active) with A498 renal, 9.05% (active) in the experiment with CCRF-CEM leukemia and -6.76% (active) in the experiment on MOLT-4 leukemia.

The values are drawn from PubChem BioAssay (NCI).
